Pf Dd2 growth – qHTS Primary assay for Inhibitors of Plasmodium falciparum Dd2 growth in vitro; P. falciparum Dd2 growth, SYBR Green, 72 h; Potency, µM (highest dose often 28.9 µM), usual class: inhibitors; 4.3% of 120,000 active; AID 1347417, 2020; active = well fitted inhibition curve with a large enough effect; also: nearly all actives have a fitted effect of over 65% in size
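Infected erythrocytes (Dd2, 0.3% parasitemia, 2.5% hematocrit final) are added to compound in RPMI-1640/Albumax II medium, grown 72 h at 37C in low oxygen, then lysed with saponin/Triton-X containing SYBR Green and read by fluorescence.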
Each line names hits and unclear results; the compound was inactive in the other large screens; ! = not active in a repeat. The full list was thinned out, with hits kept by preference.

Nc1c(C(=O)c2ccc(F)cc2)sc(Nc2ccccc2F)c1S(=O)(=O)c1ccc(Br)cc1	Pf Dd2 growth 11µM
CC(=O)C1=C(c2ccccc2)N(C(C)=O)n2c(nnc2C2CCCCC2)S1	Pf Dd2 growth 1.1µM
CCC(C(=O)Nc1ccc2c(c1)CN(Cc1ccccc1OC)C(=O)C(C)O2)c1ccccc1 (configuration not stated)	Pf Dd2 growth 2.5µM
COc1ccc(NC(=O)O[C@@H]2CO[C@H]3[C@@H]2OC[C@@H]3Nc2nccc(-c3cccc(C#N)c3)n2)cc1	none
CNC(=O)CCn1ncc2cc(OC3CCc4cccc(-c5cccc(F)c5)c43)ccc21 (configuration not stated)	none
CC(=O)Nc1ccc(C2(C(=O)NCc3cccs3)CCCCC2)cc1	none
CC(C)Cc1cc(C(=O)N[C@H]2CN(C(=O)N(C)C)C[C@@H]2C2CC2)nc(N)n1	none
CCOc1ccc(C2Cn3nnc(-c4nc(-c5ccccc5C)no4)c3CO2)cc1 (configuration not stated)	none
CCN1CCCC2(Cc3ccccc3CN(C(=O)c3ccccc3)C2)C1 (configuration not stated)	Pf Dd2 growth 10µM
COCCc1noc([C@@H]2CC(F)(F)CN2C(=O)c2cc(C)on2)n1	none
CCC(CC)C(=O)NC[C@H]1O[C@@H](CC(=O)NC(C)C)[C@H](O)[C@@H]1O	none
CCCn1ccc2oc(C)c(C(=O)NCc3ccccc3)c2c1=O	none
COc1ccc(-c2cc(N3CCCC(NC(=O)c4cccn4C)C3)n[nH]2)cc1 (configuration not stated)	none
Cc1cccc(C)c1-n1ncc(C(=O)NCc2ccc3c(c2)OCO3)c1C1CCN(C(=O)OC(C)(C)C)CC1	none
CCOc1cc(C(=O)N2CCC(Cc3nc(-c4ccc(F)cc4)no3)CC2)cc(OCC)c1OCC	none
CNC(=O)CCn1ncc2cc(OC3CCc4cccc(-c5ccc(F)cc5)c43)ccc21 (configuration not stated)	Pf Dd2 growth 14µM
O=C(NCc1ccccc1F)C1CC(c2ccccc2)CN(C(=O)COc2ccccc2)C1 (configuration not stated)	none
O=C1[C@@H]2C[C@@H](CN2C(=O)c2ccno2)Oc2ccccc2N1CC1CC1	none
Cc1cc(C(=O)NCC2Cn3cccc3C(=O)N2Cc2ccccc2)n(C)n1 (configuration not stated)	none
COc1cccc(CN2CCC(n3cc[nH]c3=O)CC2)c1	none
CCn1cc(C(=O)N2C[C@H](c3cccc(OC)c3)[C@@H]3[C@H]2C2CCN3CC2)cn1	none
COC1CCOC2(CCN(C(=O)Nc3ccccc3F)CC2)C1 (configuration not stated)	none
O=C(Nc1ccc([C@H]2OCC(=O)N(Cc3cccnc3)[C@@H]2CO)cc1)c1ccnc(Cl)c1	none
O=C(c1ccc2c(c1)OCO2)N1CCC2(CC1)COc1ccccc1CN2	Pf Dd2 growth 1.3µM
CCCCCS(=O)(=O)c1oc(-c2cccs2)nc1S(=O)(=O)c1ccc(C)cc1	none
CC(C)(C)OC(=O)N1CCC(c2c(C(=O)Nc3ccc4c(c3)OCCO4)cnn2-c2ccccc2)CC1	Pf Dd2 growth 7.9µM
CN1Cc2c(cc(N3CCOCC3)nc2-c2ccccc2OC(F)(F)F)C1=O	none
COC(=O)c1ccc(OCC2c3cc(OC)c(OC)cc3CCN2C(=O)c2ccc(F)cc2)cc1 (configuration not stated)	Pf Dd2 growth 11µM
CC(=O)NC1(C)CN(Cc2ccc(-c3ccc(Oc4ccccc4)cc3)s2)C1	Pf Dd2 growth 4µM
O=C(Nc1ccc([C@H]2OCC(=O)N(Cc3cccnc3)[C@@H]2CO)cc1)c1cc(F)cc(F)c1	none
O=C(Cc1c[nH]c2ncc(-c3cccnc3)cc12)Nc1ccc(C(F)(F)F)cc1	none
CC(=O)Nc1cccc(-c2csc(CN3CCCC(C)(NC(C)=O)C3)c2)c1 (configuration not stated)	none
CC(C)(C)OC(=O)N1CCC(c2c(C(=O)Nc3ccc4c(c3)OCCO4)cnn2-c2ccc(Cl)cc2)CC1	Pf Dd2 growth 7.1µM
COc1ccc2c(c1)OCC(C(=O)NCc1nc3c(s1)CCCC3)C2 (configuration not stated)	none
CN1CCC([C@@H]2CN(S(=O)(=O)c3cccc(C#N)c3)C[C@H]2C(N)=O)CC1	none
Cc1ccc(-c2nc(CNC(=O)[C@@H]3C[C@@H](O)CN3)[nH]c2-c2ccccn2)cc1	none
CN(C)C(=O)c1n[nH]c2c1CN(C(=O)CCc1ccccc1)CC2	none
O=C(C1NCCc2[nH]cnc21)N1CCC(c2nc(-c3ccccc3)no2)CC1 (configuration not stated)	none
COc1ccc(CCN2C(=O)O[C@@H]3CN(C(=O)CN)C[C@@H]32)cc1	none
Cc1cnc(C)c(-c2cc(O)c3c(c2)CN(CC2CNC(=O)O2)CCO3)n1 (configuration not stated)	none
CC(C)c1nc2ccc(C(=O)NCc3ccc(N(C)C)cc3)cc2o1	none
CCO[C@H]1CN(C(=O)Cc2ccc3nc(C)[nH]c3c2)C[C@@H]1O	none
COc1cc2[nH]c(=O)n(Cc3ccc(C(=O)N4CCN(c5ccc(Cl)cc5)CC4)cc3)c(=O)c2cc1OC	none
CCC1c2nccn2CCCN1C(=O)c1ccc2c(c1)OCO2 (configuration not stated)	none
CCNC(=O)Nc1ccc2c(c1)CN(Cc1ccccc1OC)C(=O)C(C)O2 (configuration not stated)	none
O=C1CC(C(=O)O)C2(CCN(C(=O)c3ccc4c(c3)OCO4)CC2)N1 (configuration not stated)	none
CC(=O)NCC(=O)N1Cc2ccccc2CC2(CCN(Cc3ccccc3)C2)C1 (configuration not stated)	none
CCCn1cc(CN2CCc3nc(NC)nc(C(=O)N4CCCC4)c3C2)c(C)n1	none
COc1ccc(C(=O)N2C[C@@H](Oc3ccccc3)C[C@H]2C(=O)N2CCOCC2)cc1	none
CC1=C[C@@H](CNC(=O)c2cccnc2)[C@H](C(C)C)C[C@H]1CC(=O)N1CCN(C)CC1	none
Cc1ccccc1NC(=O)c1ccc(F)c(S(=O)(=O)N2CCN(c3ccccc3F)CC2)c1	none
O=C1NC2(CCN(Cc3ccc(C(F)(F)F)cc3)C2)Oc2ccccc21 (configuration not stated)	none
CC1CCC2(CC1)OCC(C(=O)NCC1CCCO1)N2C(=O)c1ccc(Cl)c(Cl)c1 (configuration not stated)	none
O=C1NC2(CCCN(Cc3ccc(F)cc3)C2)COc2ccccc21 (configuration not stated)	none
Cc1[nH]cnc1-c1nccn1-c1ccc(NC(=O)CN2CCOCC2)cc1	none
O=C(Nc1ccc(F)cc1)N[C@H]1[C@H](O)[C@@H](N2CCCCC2)[C@@H]2OC[C@H]1O2	none
COc1ccc(-c2cc([C@H]3CN4CC[C@H]3C[C@@H]4CNC(=O)Nc3ccccc3)n(C)n2)cc1OC	Pf Dd2 growth 5.6µM
CC(=O)NC1(C)CCN(Cc2ccc(-c3ccc([S+](C)(=O)[O-])cc3)cc2)C1 (configuration not stated)	none
COCCN1C(=O)[C@@H]2C[C@@H](CN2C(=O)c2ccc(Cl)cc2)Oc2ccccc21	none
O=C(CN1CCn2nc(CO)cc2C1)N1CCOc2ccccc21	none
Cc1noc(C)c1Cc1ccc(C(=O)N2[C@H]3CC[C@@H]2c2cnc(-c4ccccc4)nc2C3)o1	Pf Dd2 growth 0.63µM
Cc1ncsc1CCC(=O)N1C[C@@H](c2ccccc2)[C@@H]2[C@H]1C1CCN2CC1	none
COc1ccc(-c2ccc3nnc(CNC(=O)c4ccc[nH]4)n3n2)cc1	none
